In publication PMC11062922 (Nature Chemical Biology, 2023):
Like-named read-outs stand apart in the source and are kept apart here.

Experiments:
Details in all cases: read-out: apparent Kd, n = 1
PRKAA1 = tested on: PRKAA1
PRKAG1 = tested on: PRKAG1
PRKAG2 = tested on: PRKAG2
PRKD1 = tested on: PRKD1
[1] = compound concentrations:100 nM and 1000 nM (sheet 'Lestaurtinib' of Supplementary Table 1),run:Lestaurtinib_02367_R3,Plate:MR003
[2] = compound concentrations:100 nM and 1000 nM (sheet 'Lestaurtinib' of Supplementary Table 1),run:Lestaurtinib_02381_R1,Plate:MR004
[3] = compound concentrations:100 nM and 1000 nM (sheet 'Lestaurtinib' of Supplementary Table 1),run:Lestaurtinib_02381_R3,Plate:MR004
[4] = compound concentrations:100 nM and 1000 nM (sheet 'Lestaurtinib' of Supplementary Table 1),run:Lestaurtinib_02422_R1,Plate:MR006
[5] = compound concentrations:100 nM and 1000 nM (sheet 'Lestaurtinib' of Supplementary Table 1),run:Lestaurtinib_02437_R3,Plate:MR007
[6] = compound concentrations:100 nM and 1000 nM (sheet 'Lestaurtinib' of Supplementary Table 1),run:Lestaurtinib_02438_R3,Plate:MR008
[7] = compound concentrations:100 nM and 1000 nM (sheet 'Lestaurtinib' of Supplementary Table 1),run:Lestaurtinib_02443_R3,Plate:MR009
[8] = compound concentrations:100 nM and 1000 nM (sheet 'Lestaurtinib' of Supplementary Table 1),run:Lestaurtinib_02473_R2,Plate:MR010
[9] = compound concentrations:100 nM and 1000 nM (sheet 'Lestaurtinib' of Supplementary Table 1),run:Lestaurtinib_02473_R3,Plate:MR010
[10] = compound concentrations:100 nM and 1000 nM (sheet 'Lestaurtinib' of Supplementary Table 1),run:Lestaurtinib_02482_R2,Plate:MR011
[11] = compound concentrations:100 nM and 1000 nM (sheet 'Lestaurtinib' of Supplementary Table 1),run:Lestaurtinib_02487_R1,Plate:MR012
[12] = compound concentrations:100 nM and 1000 nM (sheet 'Lestaurtinib' of Supplementary Table 1),run:Lestaurtinib_02566_R3,Plate:MR014
[13] = compound concentrations:100 nM and 1000 nM (sheet 'Lestaurtinib' of Supplementary Table 1),run:Lestaurtinib_02584_R2,Plate:MR017
[14] = compound concentrations:100 nM and 1000 nM (sheet 'Lestaurtinib' of Supplementary Table 1),run:Lestaurtinib_02606_R2,Plate:MR019
[15] = compound concentrations:100 nM and 1000 nM (sheet 'Lestaurtinib' of Supplementary Table 1),run:Lestaurtinib_02624_R3,Plate:MR020
[16] = compound concentrations:100 nM and 1000 nM (sheet 'Lestaurtinib' of Supplementary Table 1),run:Lestaurtinib_02748_R1,Plate:MR024
[17] = compound concentrations:100 nM and 1000 nM (sheet 'Lestaurtinib' of Supplementary Table 1),run:Lestaurtinib_02752_R3,Plate:MR025
[18] = compound concentrations:100 nM and 1000 nM (sheet 'Lestaurtinib' of Supplementary Table 1),run:Lestaurtinib_02768_R3,Plate:MR028
[19] = compound concentrations:100 nM and 1000 nM (sheet 'Lestaurtinib' of Supplementary Table 1),run:Lestaurtinib_02896_R3,Plate:MR030
[20] = compound concentrations:100 nM and 1000 nM (sheet 'Lestaurtinib' of Supplementary Table 1),run:Lestaurtinib_03172_R1,Plate:MR031
[21] = compound concentrations:100 nM and 1000 nM (sheet 'Lestaurtinib' of Supplementary Table 1),run:Lestaurtinib_02364_R3,Plate:MR002
[22] = compound concentrations:100 nM and 1000 nM (sheet 'Lestaurtinib' of Supplementary Table 1),run:Lestaurtinib_02407_R1,Plate:MR005
[23] = compound concentrations:100 nM and 1000 nM (sheet 'Lestaurtinib' of Supplementary Table 1),run:Lestaurtinib_02407_R3,Plate:MR005

Substance: Lestaurtinib
- potency estimated from few doses (PRKAA1; [1]): 951 nM
- potency estimated from few doses (PRKAA1; [2]): 919 nM
- potency estimated from few doses (PRKAA1; compound concentrations:100 nM and 1000 nM (sheet 'Lestaurtinib' of Supplementary Table 1),run:Lestaurtinib_02381_R2,Plate:MR004): 900 nM
- potency estimated from few doses (PRKAA1; [3]): 952 nM
- potency estimated from few doses (PRKAA1; [4]): 741 nM
- potency estimated from few doses (PRKAA1; [5]): 79.1 nM
- potency estimated from few doses (PRKAA1; compound concentrations:100 nM and 1000 nM (sheet 'Lestaurtinib' of Supplementary Table 1),run:Lestaurtinib_02438_R1,Plate:MR008): 898 nM
- potency estimated from few doses (PRKAA1; [6]): 1600 nM
- potency estimated from few doses (PRKAA1; [7]): 762 nM
- potency estimated from few doses (PRKAA1; [8]): 944 nM
- potency estimated from few doses (PRKAA1; [9]): 74.3 nM
- potency estimated from few doses (PRKAA1; compound concentrations:100 nM and 1000 nM (sheet 'Lestaurtinib' of Supplementary Table 1),run:Lestaurtinib_02482_R1,Plate:MR011): 1130 nM
- potency estimated from few doses (PRKAA1; [10]): 1490 nM
- potency estimated from few doses (PRKAA1; [11]): 253 nM
- potency estimated from few doses (PRKAA1; compound concentrations:100 nM and 1000 nM (sheet 'Lestaurtinib' of Supplementary Table 1),run:Lestaurtinib_02487_R3,Plate:MR012): 737 nM
- potency estimated from few doses (PRKAA1; [12]): 1310 nM
- potency estimated from few doses (PRKAA1; compound concentrations:100 nM and 1000 nM (sheet 'Lestaurtinib' of Supplementary Table 1),run:Lestaurtinib_02572_R1,Plate:MR015): 904 nM
- potency estimated from few doses (PRKAA1; [13]): 1310 nM
- potency estimated from few doses (PRKAA1; [14]): 1490 nM
- potency estimated from few doses (PRKAA1; [15]): 1310 nM
- potency estimated from few doses (PRKAA1; compound concentrations:100 nM and 1000 nM (sheet 'Lestaurtinib' of Supplementary Table 1),run:Lestaurtinib_02724_R3,Plate:MR021): 883 nM
- potency estimated from few doses (PRKAA1; [16]): 858 nM
- potency estimated from few doses (PRKAA1; compound concentrations:100 nM and 1000 nM (sheet 'Lestaurtinib' of Supplementary Table 1),run:Lestaurtinib_02748_R2,Plate:MR024): 956 nM
- potency estimated from few doses (PRKAA1; compound concentrations:100 nM and 1000 nM (sheet 'Lestaurtinib' of Supplementary Table 1),run:Lestaurtinib_02752_R1,Plate:MR025): 1360 nM
- potency estimated from few doses (PRKAA1; [17]): 1210 nM
- potency estimated from few doses (PRKAA1; compound concentrations:100 nM and 1000 nM (sheet 'Lestaurtinib' of Supplementary Table 1),run:Lestaurtinib_02766_R1,Plate:MR027): 1580 nM
- potency estimated from few doses (PRKAA1; compound concentrations:100 nM and 1000 nM (sheet 'Lestaurtinib' of Supplementary Table 1),run:Lestaurtinib_02766_R3,Plate:MR027): 1320 nM
- potency estimated from few doses (PRKAA1; compound concentrations:100 nM and 1000 nM (sheet 'Lestaurtinib' of Supplementary Table 1),run:Lestaurtinib_02768_R1,Plate:MR028): 932 nM
- potency estimated from few doses (PRKAA1; [18]): 921 nM
- potency estimated from few doses (PRKAA1; compound concentrations:100 nM and 1000 nM (sheet 'Lestaurtinib' of Supplementary Table 1),run:Lestaurtinib_02896_R1,Plate:MR030): 784 nM
- potency estimated from few doses (PRKAA1; compound concentrations:100 nM and 1000 nM (sheet 'Lestaurtinib' of Supplementary Table 1),run:Lestaurtinib_02896_R2,Plate:MR030): 1130 nM
- potency estimated from few doses (PRKAA1; [19]): 931 nM
- potency estimated from few doses (PRKAA1; [20]): 1570 nM
- potency estimated from few doses (PRKAA1; compound concentrations:100 nM and 1000 nM (sheet 'Lestaurtinib' of Supplementary Table 1),run:Lestaurtinib_03172_R2,Plate:MR031): 1330 nM
- potency estimated from few doses (PRKAG1; compound concentrations:100 nM and 1000 nM (sheet 'Lestaurtinib' of Supplementary Table 1),run:Lestaurtinib_02339_R2,Plate:MR001): 584 nM
- potency estimated from few doses (PRKAG1; compound concentrations:100 nM and 1000 nM (sheet 'Lestaurtinib' of Supplementary Table 1),run:Lestaurtinib_02339_R3,Plate:MR001): 531 nM
- potency estimated from few doses (PRKAG1; [21]): 1000 nM
- potency estimated from few doses (PRKAG1; [1]): 887 nM
- potency estimated from few doses (PRKAG1; [2]): 712 nM
- potency estimated from few doses (PRKAG1; [3]): 611 nM
- potency estimated from few doses (PRKAG1; [22]): 924 nM
- potency estimated from few doses (PRKAG1; compound concentrations:100 nM and 1000 nM (sheet 'Lestaurtinib' of Supplementary Table 1),run:Lestaurtinib_02407_R2,Plate:MR005): 928 nM
- potency estimated from few doses (PRKAG1; [23]): 1150 nM
- potency estimated from few doses (PRKAG1; [4]): 131 nM
- potency estimated from few doses (PRKAG1; compound concentrations:100 nM and 1000 nM (sheet 'Lestaurtinib' of Supplementary Table 1),run:Lestaurtinib_02437_R2,Plate:MR007): 1340 nM
- potency estimated from few doses (PRKAG1; [5]): 83.7 nM
- potency estimated from few doses (PRKAG1; [6]): 1600 nM
- potency estimated from few doses (PRKAG1; [7]): 935 nM
- potency estimated from few doses (PRKAG1; [8]): 859 nM
- potency estimated from few doses (PRKAG1; [9]): 835 nM
- potency estimated from few doses (PRKAG1; [10]): 1580 nM
- potency estimated from few doses (PRKAG1; [11]): 365 nM
- potency estimated from few doses (PRKAG1; [12]): 79.5 nM
- potency estimated from few doses (PRKAG1; compound concentrations:100 nM and 1000 nM (sheet 'Lestaurtinib' of Supplementary Table 1),run:Lestaurtinib_02584_R1,Plate:MR017): 798 nM
- potency estimated from few doses (PRKAG1; [13]): 936 nM
- potency estimated from few doses (PRKAG1; compound concentrations:100 nM and 1000 nM (sheet 'Lestaurtinib' of Supplementary Table 1),run:Lestaurtinib_02601_R1,Plate:MR018): 963 nM
- potency estimated from few doses (PRKAG1; [14]): 1240 nM
- potency estimated from few doses (PRKAG1; compound concentrations:100 nM and 1000 nM (sheet 'Lestaurtinib' of Supplementary Table 1),run:Lestaurtinib_02624_R2,Plate:MR020): 876 nM
- potency estimated from few doses (PRKAG1; [15]): 1320 nM
- potency estimated from few doses (PRKAG1; compound concentrations:100 nM and 1000 nM (sheet 'Lestaurtinib' of Supplementary Table 1),run:Lestaurtinib_02748_R3,Plate:MR024): 1790 nM
- potency estimated from few doses (PRKAG1; compound concentrations:100 nM and 1000 nM (sheet 'Lestaurtinib' of Supplementary Table 1),run:Lestaurtinib_02752_R2,Plate:MR025): 818 nM
- potency estimated from few doses (PRKAG1; [17]): 954 nM
- potency estimated from few doses (PRKAG1; compound concentrations:100 nM and 1000 nM (sheet 'Lestaurtinib' of Supplementary Table 1),run:Lestaurtinib_02768_R2,Plate:MR028): 1540 nM
- potency estimated from few doses (PRKAG1; [18]): 852 nM
- potency estimated from few doses (PRKAG1; compound concentrations:100 nM and 1000 nM (sheet 'Lestaurtinib' of Supplementary Table 1),run:Lestaurtinib_02795_R2,Plate:MR022): 1330 nM
- potency estimated from few doses (PRKAG1; compound concentrations:100 nM and 1000 nM (sheet 'Lestaurtinib' of Supplementary Table 1),run:Lestaurtinib_02802_R1,Plate:MR029): 1150 nM
- potency estimated from few doses (PRKAG1; compound concentrations:100 nM and 1000 nM (sheet 'Lestaurtinib' of Supplementary Table 1),run:Lestaurtinib_02802_R2,Plate:MR029): 1430 nM
- potency estimated from few doses (PRKAG1; [19]): 700 nM
- potency estimated from few doses (PRKAG1; compound concentrations:100 nM and 1000 nM (sheet 'Lestaurtinib' of Supplementary Table 1),run:Lestaurtinib_03252_R1,Plate:MR032): 744 nM
- potency estimated from few doses (PRKAG1; compound concentrations:100 nM and 1000 nM (sheet 'Lestaurtinib' of Supplementary Table 1),run:Lestaurtinib_03260_R1,Plate:MR033): 860 nM
- potency estimated from few doses (PRKAG1; compound concentrations:100 nM and 1000 nM (sheet 'Lestaurtinib' of Supplementary Table 1),run:Lestaurtinib_03260_R2,Plate:MR033): 760 nM
- potency estimated from few doses (PRKAG2; compound concentrations:100 nM and 1000 nM (sheet 'Lestaurtinib' of Supplementary Table 1),run:Lestaurtinib_02367_R2,Plate:MR003): 1350 nM
- potency estimated from few doses (PRKAG2; [1]): 1360 nM
- potency estimated from few doses (PRKAG2; [22]): 888 nM
- potency estimated from few doses (PRKAG2; [23]): 1340 nM
- potency estimated from few doses (PRKAG2; [4]): 629 nM
- potency estimated from few doses (PRKAG2; compound concentrations:100 nM and 1000 nM (sheet 'Lestaurtinib' of Supplementary Table 1),run:Lestaurtinib_02438_R2,Plate:MR008): 1210 nM
- potency estimated from few doses (PRKAG2; [9]): 1240 nM
- potency estimated from few doses (PRKAG2; [11]): 352 nM
- potency estimated from few doses (PRKAG2; [12]): 888 nM
- potency estimated from few doses (PRKAG2; [16]): 1240 nM
- potency estimated from few doses (PRKAG2; [20]): 1370 nM
- potency estimated from few doses (PRKD1; [21]): 131 nM
- potency estimated from few doses (PRKD1; compound concentrations:100 nM and 1000 nM (sheet 'Lestaurtinib' of Supplementary Table 1),run:Lestaurtinib_02443_R2,Plate:MR009): 226 nM
- potency estimated from few doses (PRKD1; [7]): 271 nM
- potency estimated from few doses (PRKD1; compound concentrations:100 nM and 1000 nM (sheet 'Lestaurtinib' of Supplementary Table 1),run:Lestaurtinib_02473_R1,Plate:MR010): 248 nM
- potency estimated from few doses (PRKD1; [8]): 235 nM
- potency estimated from few doses (PRKD1; compound concentrations:100 nM and 1000 nM (sheet 'Lestaurtinib' of Supplementary Table 1),run:Lestaurtinib_02496_R2,Plate:MR013): 47.1 nM
- potency estimated from few doses (PRKD1; compound concentrations:100 nM and 1000 nM (sheet 'Lestaurtinib' of Supplementary Table 1),run:Lestaurtinib_02566_R1,Plate:MR014): 253 nM
